We go through nine compounds from PubChem BioAssay (NCATS).

SMILES strings stand for the structures. Records with an inconclusive call do not appear. Activity calls are given as the source filed them. Unless noted, the call rests on the fitted dose curve; in most records, active means well fitted curve in the direction sought with a large enough effect; inconclusive means small, poorly fitted or top-dose-only effect, or another doubt; inactive means no such curve, though single readings can be large; an effect the other way counts as inactive or inconclusive.

In test [1] the target is Methanococcus maripaludis chaperonin (MmCpn) (UniProt Q6LX38). In words: High-Throughput Screening for Modulators of Cytosolic Chaperonin Activity: MmCpn Primary Screen (AID 488978).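 Further: 50 nM MmCpn enzyme hydrolysing 30 µM ATP at 37 °C; 0% is about no effect.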 In short, it runs like this: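 Steps: chaperonin 50 nM final; add compound, 5 min RT; start with ATP, 30 uM final; hold 10 min at 37C; add ADP Transcreener HTRF reagent, 5 min; read ex 320, em 590 and 665 nm.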

Test [2] addresses Transient receptor potential cation channel subfamily V member 1 (Homo sapiens) (UniProt Q8NER1). In words: HTS Assay for Compounds that Act as Enhancers of the Vanilloid Receptor 1 (AID 488979). Further: 0% is about no effect. The method, boiled down:
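TRPV1 cells loaded with Fluo-8 calcium dye; compound added and Ca2+ signal (ex 480/em 520 nm) followed 3 min, then capsaicin at EC20 added and read 2 more min to detect enhancement.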

Test [3] has as its target Thyrotropin receptor (Homo sapiens) (UniProt P16473). In words: qHTS Assay for Antagonists of the Thyroid Stimulating Hormone Receptor (AID 488980). Further: series mostly up to about 58 µM; 0% is about no effect. The method, boiled down: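 Readout is cAMP by HTRF competition between cellular cAMP and cAMP-d2 for a cryptate-labelled antibody. Antagonism was assessed in TSHR-transfected HEK293 cells stimulated with 4 nM TSH (EC80, final) in the presence of RO 20-1724.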
A general note: qHTS replaces the single test concentration by a dilution series.

The target of test [4] is D(1A) dopamine receptor (Homo sapiens) (UniProt P21728). In words: HTS Assay for Allosteric Agonists of the Human D1 Dopamine Receptor: Primary Screen for Antagonists (AID 488983).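 Further: calcium flux response to an EC80 dopamine challenge measured with no-wash dye; on the % scale 0 is the no-effect control and ±100 the full control effect; nearly all actives have a fitted effect of over 65% in size.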 In short, it runs like this:
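Tetracycline-induced HEK293 T-REx D1 line, force-coupled to calcium flux, read with no-wash calcium dye. Compound added after 10 s baseline, read 180 s for agonism, then EC80 dopamine added and read a further 180 s.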

The target in test [5] is ATP-dependent 6-phosphofructokinase (Trypanosoma brucei brucei) (UniProt O15648). Briefly: qHTS Assay to Find Inhibitors of T. brucei phosphofructokinase: hit validation (AID 492961).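 Further: luminescence reports ADP formed as PFK phosphorylates fructose-6-phosphate with ATP; series mostly up to about 51 µM; on the % scale 0 is the no-effect control and ±100 the full control effect.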 The method, boiled down:
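Inhibition of parasite PFK is measured as reduced ADP formation, quantified via luciferase after ATP depletion. Assay used 0.1 mM ATP, 0.5 mM F6P, 1.25 nM enzyme, 45 min incubation.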

Test [6] is described as follows: Validation screen for small molecules that induce genotoxicity in human embryonic kidney (HEK293T) cells expressing luciferase-tagged ELG1 (AID 493106). Further: 0% is about no effect. The method, boiled down:
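HEK293T cells expressing luciferase-tagged ELG1, 2,000 cells/well, exposed to compound 16 hr at 37 °C, 5% CO2. Luciferase read after ONE-Glo, 30 min at room temperature; increased signal indicates genetic stress.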

Test [7] addresses ATPase family AAA domain-containing protein 5 (Homo sapiens) (UniProt Q96QE3). Briefly: Validation screen for small molecules that inhibit ELG1-dependent DNA repair in human embryonic kidney (HEK293T) cells expressing luciferase-tagged ELG1 (AID 493107).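 Further: cells co-treated with the DNA-damaging agent 5-fluorouridine alongside compound; series mostly up to about 46 µM; on the % scale 0 is the no-effect control and ±100 the full control effect; inhibitors lower the ELG1-luciferase luminescence signal; nearly all actives have a fitted effect of over 70% in size.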 The method, boiled down:
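HEK293T cells expressing luciferase-tagged ELG1, 2,000 per well, treated with 5-fluorouridine plus compound for 16 h at 37 C. ONE-Glo luminescence after 30 min at room temperature reports ELG1 reporter level.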

Test [8] deals with Thyrotropin-releasing hormone receptor (Homo sapiens) (UniProt P34981). In words: qHTS for Small Molecule Agonists and Allosteric Enhancers of Human TRH Receptor: Validation Screen for Agonists (AID 493127;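 active means calcium activation more than 3 SD above the typical response in the agonist read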; further: 0% is about no effect). Conditions: TRH receptor agonist cell assay; at 2 µM; stronger effect = higher value. The method, boiled down:
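TRHR cells loaded with fluo-8 calcium dye; FDSS kinetic fluorescence (Ex 480/Em 530) read at 1 s/cycle after 23 nL compound addition. Agonist-mode calcium response recorded before the 10 nM TRH (EC20) addition.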

Test [9] can be described thus: Nrf2 qHTS screen for inhibitors: Validation (AID 493153; active means well fitted inhibition curve with a large enough effect in the main read-out, with a control signal flat, not every such curve was filed as active). Conditions: viability change: measured here: cytotoxicity max response. The method, boiled down:
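A549 cells carrying ARE-firefly luciferase reporter, 5000 cells/well in 5% FBS OPTI-MEM, treated with compound over a concentration series for 18-24 h at 37 C. Luciferase luminescence gave Nrf2 activity; CellTiter-Fluor fluorescence gave viability.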

Test [10] can be described thus: qHTS for Inhibitors of Cell Surface uPA Generation: Validation Assay (AID 493164). Further: 0% is about no effect. In short, it runs like this: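 RAW 264.7 cells (4000/well) were plated overnight, then exposed for 18 h at 37 C, 5% CO2 to compounds in a 7-point 1:5 titration (2.45 nM–38.3 uM final). Intracellular ATP was read by ATP-Lite luminescence.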
The target of test [11] is Galactokinase (Homo sapiens) (UniProt P51570). In words: qHTS Validation Assay for Inhibitors of Human Galactokinase (GALK) (AID 493189). Further: 0% is about no effect. The method, boiled down:
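5 nM GALK / 100 uM galactose / 35 uM ATP, 20 mM HEPES pH8.0, 5 mM MgCl2, 60 mM NaCl, 1 mM DTT, 0.01% BSA (final). RT 1 h; Kinase-Glo Plus luminescence.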

Test [12] in a line: Validation screen for small molecules that induce DNA re-replication in SW480 colon adenocarcinoma cells (AID 504364). Further: 0% is about no effect. In short, it runs like this:
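SW480 cells (250/well) exposed 48 h at 37 C, 5% CO2, then Hoechst-stained 40 min. Nuclear DNA content imaged by fluorescence scanning (405 nm excitation, 500-530 nm emission); re-replication scored as increased nuclei with elevated intensity.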

For test [13], the target named is Peptidyl-prolyl cis-trans isomerase NIMA-interacting 1 (Homo sapiens) (UniProt Q13526). Briefly: qHTS Validation Assay to Find Inhibitors of Pin1 (AID 504536; active means well fitted inhibition curve with a large enough effect in the polarisation, with a control signal flat, not every such curve was filed as active; the % refers to the polarisation;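 further: 0% = full Pin1 enzyme wells and -100% = no-enzyme wells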). In short, it runs like this:
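Fluorescence polarization competition: compounds (titration) displace HiFluor-488-labeled Pin1-1b peptide from Pin1 (0.3 uM final) in pH 7.5 HEPES buffer with DTT, 10 min at room temperature; %Activity normalized to no-enzyme wells, curves fitted.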

In test [14] the target is Phosphoglycerate kinase, glycosomal (Trypanosoma brucei brucei) (UniProt P07378). Briefly: qHTS Validation Assay to Find Inhibitors of Phosphoglycerate Kinase (AID 504547).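 Further: control wells lack PGK and mark full inhibition.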 In short, it runs like this: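 PGK activity was coupled to GAPDH (100nM final), which generates the unstable substrate 1,3-bisphosphoglycerate in-well. Reactions ran 60 minutes at room temperature in 100mM TEA pH 7.6, 5mM MgCl2, 0.01% Tween-20, then Kinase-Glo Plus luminescence was read.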

For test [15], the target named is phosphoglycerate mutase (Leishmania major) (UniProt Q4Q090). Briefly: qHTS Validation Assay to Find Inhibitors of Phosphoglycerate Mutase (AID 504548).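 Further: end-point luminescence from Kinase-GloPlus after the PGAM reaction; series mostly up to about 58 µM; on the % scale 0 is the no-effect control and ±100 the full control effect.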 In short, it runs like this:
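L. major PGAM (1.25nM final) was added to substrate buffer and pinned compound, incubated 45 minutes at room temperature, then Kinase-GloPlus added; luminescence read after 10 minutes. Buffer: 100 mM TEA pH 7.6, 5 mM MgCl2, 0.01% Tween-20.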

The nature of test [16]: qHTS for Inhibitors of ATXN expression: Validation of Cytotoxic Assay (AID 588349). Further: potency means the concentration at half of the fitted maximal effect. The method, boiled down: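 HEK293 cells treated with titrated compound for 72 hr at 37 degrees C; viability read as intracellular ATP by CellTiter Glo luminescence.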
The target of test [17] is DNA dC->dU-editing enzyme APOBEC-3G (Homo sapiens) (UniProt Q9HC16). In words: qHTS for inhibitors of Vif-A3G interactions: Validation (AID 588379). Further: 0% is about no effect. In short, it runs like this: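 HeLa cells stably expressing Vif and A3G-eYFP, 700 cells/well, incubated overnight at 37 deg C, then exposed to compound overnight at 37 deg C. Inhibition of Vif-mediated degradation read as increased yellow fluorescence (Ex 488/Em 500-530) by laser-scanning cytometry.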

Test [18] deals with D(1A) dopamine receptor (Homo sapiens) (UniProt P21728). In words: HTS Assay for Allosteric Agonists of the Human D1 Dopamine Receptor: Primary Screen for Agonists (AID 488981). Further: 0% is about no effect. The method, boiled down: (§1)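 Tetracycline-induced HEK293 Trex D1 cells with forced coupling to calcium, loaded with no-wash calcium dye; kinetic fluorescence read 180 s after compound addition for agonism, then a further 180 s after an EC20 dopamine challenge for potentiation.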

Test [19] has the same target. Briefly: HTS Assay for Allosteric Agonists of the Human D1 Dopamine Receptor: Primary Screen for Potentiators (AID 488982). Further: 0% is about no effect. In short, it runs like this:
as §1

The target in test [20] is Ubiquitin carboxyl-terminal hydrolase 1 (Homo sapiens) (UniProt O94782). In words: Inhibitors of USP1/UAF1: Pilot qHTS (AID 504865).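 Further: rhodamine fluorescence freed from ubiquitin-rhodamine substrate followed over time; top concentration of the series differs between compounds; on the % scale 0 is the no-effect control and ±100 the full control effect; nearly all actives have a fitted effect of over 35% in size.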 In short, it runs like this:
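In 50mM HEPES pH 7.8 containing 0.5mM EDTA, 1mM TCEP, 0.1 mg/ml BSA and 0.01% Tween-20, 1nM USP1/UAF1 is exposed to compound for 15 min, then Ub-Rho (150nM final) is added and fluorescence is read over time.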

Sequence of Galactokinase (Homo sapiens) (P51570 whole entry, looked up): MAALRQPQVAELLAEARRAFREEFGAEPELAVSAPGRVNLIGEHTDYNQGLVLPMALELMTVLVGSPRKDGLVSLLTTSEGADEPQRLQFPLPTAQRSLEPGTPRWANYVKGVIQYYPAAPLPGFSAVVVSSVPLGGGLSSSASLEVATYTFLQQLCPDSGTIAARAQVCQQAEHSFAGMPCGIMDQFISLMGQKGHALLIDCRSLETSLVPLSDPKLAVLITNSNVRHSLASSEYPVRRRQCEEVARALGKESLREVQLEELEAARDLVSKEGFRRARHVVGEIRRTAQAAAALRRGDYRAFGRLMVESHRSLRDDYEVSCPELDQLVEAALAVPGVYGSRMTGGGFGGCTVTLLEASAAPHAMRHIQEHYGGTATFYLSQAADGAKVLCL
Sequence of D(1A) dopamine receptor (Homo sapiens) (P21728 whole entry, looked up): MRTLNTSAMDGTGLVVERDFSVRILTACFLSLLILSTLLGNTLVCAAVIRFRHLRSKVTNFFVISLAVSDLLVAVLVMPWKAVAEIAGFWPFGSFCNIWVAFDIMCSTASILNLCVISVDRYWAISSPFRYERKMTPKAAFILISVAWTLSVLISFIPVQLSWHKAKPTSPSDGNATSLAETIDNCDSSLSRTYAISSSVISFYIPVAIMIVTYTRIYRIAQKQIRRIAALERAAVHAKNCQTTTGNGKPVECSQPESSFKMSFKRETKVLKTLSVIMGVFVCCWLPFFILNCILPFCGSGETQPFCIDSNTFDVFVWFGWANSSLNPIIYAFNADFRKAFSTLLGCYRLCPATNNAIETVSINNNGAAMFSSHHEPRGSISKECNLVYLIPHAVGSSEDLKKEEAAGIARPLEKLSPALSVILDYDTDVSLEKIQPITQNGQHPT
Sequence of Peptidyl-prolyl cis-trans isomerase NIMA-interacting 1 (Homo sapiens) (Q13526 whole entry, looked up): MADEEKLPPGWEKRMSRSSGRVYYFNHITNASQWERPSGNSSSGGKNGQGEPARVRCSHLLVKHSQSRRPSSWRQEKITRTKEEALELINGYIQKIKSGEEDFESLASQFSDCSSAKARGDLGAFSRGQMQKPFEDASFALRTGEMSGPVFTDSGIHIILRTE
Sequence of Thyrotropin-releasing hormone receptor (Homo sapiens) (P34981 whole entry, looked up): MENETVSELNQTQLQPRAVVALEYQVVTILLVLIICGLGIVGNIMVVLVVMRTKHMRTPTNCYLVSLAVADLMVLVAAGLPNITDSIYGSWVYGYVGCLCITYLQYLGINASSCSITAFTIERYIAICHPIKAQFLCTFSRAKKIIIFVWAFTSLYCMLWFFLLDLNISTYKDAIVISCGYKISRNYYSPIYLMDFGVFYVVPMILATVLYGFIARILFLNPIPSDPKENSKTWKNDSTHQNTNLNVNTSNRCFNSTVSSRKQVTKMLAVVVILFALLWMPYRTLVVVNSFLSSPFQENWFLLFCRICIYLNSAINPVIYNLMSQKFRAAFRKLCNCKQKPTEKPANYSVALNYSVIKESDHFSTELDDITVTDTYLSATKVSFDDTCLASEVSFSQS
Sequence of ATPase family AAA domain-containing protein 5 (Homo sapiens) (Q96QE3 whole entry, looked up, the tested form may be a part): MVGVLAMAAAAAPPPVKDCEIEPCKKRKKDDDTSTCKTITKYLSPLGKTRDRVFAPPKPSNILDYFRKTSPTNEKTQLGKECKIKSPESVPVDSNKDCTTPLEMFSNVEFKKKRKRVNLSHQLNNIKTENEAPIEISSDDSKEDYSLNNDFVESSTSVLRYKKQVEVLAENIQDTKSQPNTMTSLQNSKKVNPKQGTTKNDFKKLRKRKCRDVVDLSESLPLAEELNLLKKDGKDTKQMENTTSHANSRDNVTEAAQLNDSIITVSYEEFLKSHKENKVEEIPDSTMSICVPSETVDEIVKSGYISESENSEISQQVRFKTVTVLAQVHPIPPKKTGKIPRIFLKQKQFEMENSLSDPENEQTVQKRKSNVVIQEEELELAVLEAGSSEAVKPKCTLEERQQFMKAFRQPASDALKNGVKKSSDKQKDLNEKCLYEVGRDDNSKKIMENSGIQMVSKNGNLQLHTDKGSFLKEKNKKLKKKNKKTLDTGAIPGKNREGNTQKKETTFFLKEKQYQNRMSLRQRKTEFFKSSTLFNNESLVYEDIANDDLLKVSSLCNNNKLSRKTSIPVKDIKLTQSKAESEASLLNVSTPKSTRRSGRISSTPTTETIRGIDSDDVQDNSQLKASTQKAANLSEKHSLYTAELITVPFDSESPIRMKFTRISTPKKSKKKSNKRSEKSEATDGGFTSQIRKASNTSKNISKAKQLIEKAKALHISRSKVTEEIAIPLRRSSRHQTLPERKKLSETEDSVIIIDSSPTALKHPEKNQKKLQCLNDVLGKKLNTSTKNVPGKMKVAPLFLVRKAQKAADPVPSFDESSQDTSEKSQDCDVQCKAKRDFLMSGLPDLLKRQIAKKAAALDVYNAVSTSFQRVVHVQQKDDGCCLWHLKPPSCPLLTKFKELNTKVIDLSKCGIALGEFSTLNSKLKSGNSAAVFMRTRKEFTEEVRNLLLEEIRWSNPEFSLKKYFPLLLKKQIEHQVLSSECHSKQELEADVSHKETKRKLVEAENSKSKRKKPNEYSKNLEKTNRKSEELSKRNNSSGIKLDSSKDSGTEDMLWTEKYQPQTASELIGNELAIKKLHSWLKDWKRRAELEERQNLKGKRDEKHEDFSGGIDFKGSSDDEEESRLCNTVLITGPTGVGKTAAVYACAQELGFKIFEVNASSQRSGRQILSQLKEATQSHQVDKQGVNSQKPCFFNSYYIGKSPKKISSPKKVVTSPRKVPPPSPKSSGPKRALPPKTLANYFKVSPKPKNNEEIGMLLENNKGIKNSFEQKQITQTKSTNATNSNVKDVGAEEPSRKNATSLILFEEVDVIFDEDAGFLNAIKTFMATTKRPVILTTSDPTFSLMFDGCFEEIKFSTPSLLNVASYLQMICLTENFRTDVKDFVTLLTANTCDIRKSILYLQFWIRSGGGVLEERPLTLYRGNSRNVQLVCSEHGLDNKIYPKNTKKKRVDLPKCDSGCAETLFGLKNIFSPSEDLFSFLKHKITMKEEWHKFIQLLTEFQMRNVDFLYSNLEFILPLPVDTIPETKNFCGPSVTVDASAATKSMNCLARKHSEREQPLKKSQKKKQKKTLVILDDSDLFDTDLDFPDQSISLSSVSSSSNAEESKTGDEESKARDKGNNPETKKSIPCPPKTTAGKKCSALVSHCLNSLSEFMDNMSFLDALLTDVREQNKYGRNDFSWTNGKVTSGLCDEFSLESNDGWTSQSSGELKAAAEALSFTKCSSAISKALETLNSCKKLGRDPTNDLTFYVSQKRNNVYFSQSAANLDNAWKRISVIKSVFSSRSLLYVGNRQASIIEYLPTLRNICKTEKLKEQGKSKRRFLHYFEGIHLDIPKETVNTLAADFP
Sequence of Phosphoglycerate kinase, glycosomal (Trypanosoma brucei brucei) (P07378 whole entry, looked up): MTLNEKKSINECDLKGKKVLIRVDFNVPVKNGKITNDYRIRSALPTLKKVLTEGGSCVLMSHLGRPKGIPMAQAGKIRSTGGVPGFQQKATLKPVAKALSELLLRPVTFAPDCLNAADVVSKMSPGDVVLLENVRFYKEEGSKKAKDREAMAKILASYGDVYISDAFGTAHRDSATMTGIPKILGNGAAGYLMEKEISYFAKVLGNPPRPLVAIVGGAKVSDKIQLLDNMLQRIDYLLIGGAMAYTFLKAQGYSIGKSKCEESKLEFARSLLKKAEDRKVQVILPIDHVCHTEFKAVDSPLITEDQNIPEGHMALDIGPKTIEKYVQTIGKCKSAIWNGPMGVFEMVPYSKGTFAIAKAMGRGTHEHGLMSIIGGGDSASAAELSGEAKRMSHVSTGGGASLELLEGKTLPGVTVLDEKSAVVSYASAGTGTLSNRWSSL
Sequence of Methanococcus maripaludis chaperonin (MmCpn) (Q6LX38 1-543): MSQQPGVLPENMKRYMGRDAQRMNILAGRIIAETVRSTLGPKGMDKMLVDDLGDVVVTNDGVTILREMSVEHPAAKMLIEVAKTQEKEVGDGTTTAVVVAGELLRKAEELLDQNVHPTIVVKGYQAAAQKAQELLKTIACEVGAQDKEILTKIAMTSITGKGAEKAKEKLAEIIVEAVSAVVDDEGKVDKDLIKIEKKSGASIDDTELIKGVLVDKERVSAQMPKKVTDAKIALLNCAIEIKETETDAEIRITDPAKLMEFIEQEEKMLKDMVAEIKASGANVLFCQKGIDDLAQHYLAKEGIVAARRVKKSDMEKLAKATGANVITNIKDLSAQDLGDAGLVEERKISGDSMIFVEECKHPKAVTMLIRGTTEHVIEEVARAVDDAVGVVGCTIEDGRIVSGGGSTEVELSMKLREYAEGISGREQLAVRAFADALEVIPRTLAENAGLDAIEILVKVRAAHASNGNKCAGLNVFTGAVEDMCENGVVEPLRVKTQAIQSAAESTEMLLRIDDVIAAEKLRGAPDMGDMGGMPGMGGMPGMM
Sequence of Ubiquitin carboxyl-terminal hydrolase 1 (Homo sapiens) (O94782 whole entry, looked up): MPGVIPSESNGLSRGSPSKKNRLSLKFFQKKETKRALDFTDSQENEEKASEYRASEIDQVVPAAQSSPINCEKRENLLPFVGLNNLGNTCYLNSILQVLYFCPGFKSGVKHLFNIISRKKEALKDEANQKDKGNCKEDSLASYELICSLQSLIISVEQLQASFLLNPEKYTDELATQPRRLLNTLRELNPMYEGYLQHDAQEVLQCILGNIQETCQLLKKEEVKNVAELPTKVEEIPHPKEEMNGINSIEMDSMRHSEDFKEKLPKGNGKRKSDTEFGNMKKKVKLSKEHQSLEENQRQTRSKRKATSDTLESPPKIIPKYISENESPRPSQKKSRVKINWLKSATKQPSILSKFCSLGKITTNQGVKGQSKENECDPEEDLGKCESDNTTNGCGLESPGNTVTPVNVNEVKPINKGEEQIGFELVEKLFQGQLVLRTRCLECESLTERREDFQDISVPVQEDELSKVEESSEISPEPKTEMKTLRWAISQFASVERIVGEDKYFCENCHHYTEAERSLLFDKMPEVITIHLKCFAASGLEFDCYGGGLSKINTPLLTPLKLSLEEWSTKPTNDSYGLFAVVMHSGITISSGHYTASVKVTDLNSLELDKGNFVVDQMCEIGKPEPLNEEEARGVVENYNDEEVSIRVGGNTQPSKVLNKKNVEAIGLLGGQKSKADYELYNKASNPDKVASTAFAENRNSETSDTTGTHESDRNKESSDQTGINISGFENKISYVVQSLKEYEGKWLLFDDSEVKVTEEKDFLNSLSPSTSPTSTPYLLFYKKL

For `CC/C(=C(\c1ccccc1)c1ccc(OCCN(C)C)cc1)c1ccccc1`, the result in test [1], in [2], in test [3], in [5], in test [7] and in [9] was inactive. Also, the call in test [10], in test [11], in test [12], in test [13], in test [14] and in test [15] was inactive. Besides, the outcome in [17] was inactive. Further, the Potency result in [4] and in test [6] was “inactive” throughout. For the same compound, the activation in test [8] was -2.75% (inactive). Besides, the viability change in test [9] amounted to 7.91%. For the same compound, the Potency in test [16] was 25.1 µM (active).

As to `CC(C)(C)c1ccc(C(O)CCCN2CCC(C(O)(c3ccccc3)c3ccccc3)CC2)cc1` (stereo not given), the compound was classed as inactive in test [1], in test [2], in [3], in test [18], in [19] and in test [5]. The result in [9], in test [10], in [11], in test [12], in test [13] and in [14] was inactive. Also, the outcome in test [15] was inactive. Also, the Potency entry in test [6] is “inactive”. For the same compound, the viability change in test [9] was -16.1%.

As to `CCN(CC)C(=O)c1ccc(O)c(OC)c1`, the outcome in [1], in test [2], in [3], in [18], in test [19] and in [5] was inactive. Further, the outcome in [7], in [9], in test [10], in test [11], in test [12] and in test [13] was inactive. Moreover, the compound was called inactive in [14] and in test [15]. For the same compound, the Potency result in test [4], in [6], in [20] and in test [16] was “inactive” in each case. Besides, in [8], the activation was 0.938% (inactive). Further, in [9], the viability change turned out to be 8.03%.

`CC(C)OC(=O)C(C)(C)Oc1ccc(C(=O)c2ccc(Cl)cc2)cc1`: the result in [1], in test [2], in test [3], in test [18], in [19] and in [9] was inactive. Besides, the outcome in test [10], in test [11], in test [12], in test [13], in [14] and in test [15] was inactive. Moreover, the Potency result in [4], in [6] and in test [20] was “inactive” in each case. The viability change in test [9] turned out to be 3.23%.

Regarding `CC(=O)N[C@@H](CS)C(=O)O`, the compound was called inactive in test [1], in test [2], in test [3], in test [18], in [5] and in test [7]. In addition, the outcome in test [9], in [10], in test [11], in test [12], in test [13] and in test [14] was inactive. Moreover, the compound was classed as inactive in test [15]. Also, the Potency entry in [4], in [6], in test [20] and in [16] was “inactive” each time. In addition, the viability change in test [9] came out at 13.1%.

In the case of `CCN(CC)CCOC(=O)c1ccc(N)cc1`, the compound was classed as inactive in test [1], in test [2], in test [3], in test [18], in [19] and in test [5]. The result in [7], in test [9], in test [10], in test [11], in [12] and in test [13] was inactive. In addition, the compound was called inactive in [14] and in test [15]. Also, the Potency entry in [4], in [6], in [20] and in test [16] was “inactive” throughout. Besides, the activation in test [8] was -0.312% (inactive). In test [9], the viability change amounted to 0.523%.

As for `CCCCC1C(=O)N(c2ccccc2)N(c2ccccc2)C1=O`, the result in [1], in test [2], in test [3], in test [18], in [7] and in test [9] was inactive. In addition, the result in test [10], in [11], in [12], in [13], in test [14] and in test [15] was inactive. Besides, the Potency entry in test [4], in [6], in test [20] and in test [16] was “inactive” each time. Moreover, the activation in test [8] is 1.38% (inactive). For the same compound, the viability change in test [9] was -3.3%.

For `Cc1cccc(C)c1OCC(C)N` (stereo not given), the outcome in test [1], in [2], in test [3], in [18], in [19] and in test [5] was inactive. Moreover, the compound was classed as inactive in [7], in test [9], in test [10], in [12], in [13] and in test [14]. For the same compound, in [15], the compound was classed as inactive. The Potency result in test [4], in test [6], in [20] and in [16] was “inactive” in each case. In addition, in test [8], the activation was 0.438% (inactive). In addition, the viability change in test [9] was -6.18%.

In the case of `CCN1CCC[C@H]1CNC(=O)c1cc(S(N)(=O)=O)ccc1OC`, the compound was called inactive in test [1], in test [2], in test [3], in test [18], in [19] and in test [5]. In addition, the outcome in test [7], in test [9], in test [10], in [11], in [12] and in [13] was inactive. Also, the compound was classed as inactive in test [14], in test [15] and in [17]. The Potency result in [4], in test [6], in [20] and in test [16] was “inactive” in each case. The activation in test [8] is 1% (inactive). Further, the viability change in test [9] is -14.1%.
